Inconclusive results are not listed. Calls of active or inactive are those of the source. Unless noted, the call rests on the fitted dose curve; in most records, active means well fitted curve in the direction sought with a large enough effect in the repeat runs; inconclusive means weak or mixed curves; inactive means no such curve, though single readings can be large; an effect the other way counts as inactive or inconclusive.
Key:
[1] = A CellTox Green Cytotoxicity Assay to monitor cytotoxicity in HEK293 cells - 8 hour (AID 1224884); further: nearly all actives have a fitted effect of over 35% in size
Method in brief: (§1)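 HEK293 cells, 600/well, were preincubated 5 hours and then exposed to compounds at 37 C for up to 40 hours. A cell-impermeant cyanine dye staining dead-cell DNA was read by fluorescence at 0, 8, 16, 24, 32 and 40 h time points.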

[2] = qHTS RealTime-Glo MT Cell Viability Assay in HepG2 cells - 16 hour (AID 1224885); further: nearly all actives have a fitted effect of over 50% in size
Method in brief: (§2)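 HepG2 cells were seeded at 600 cells/well together with NanoLuc luciferase and a cell-permeant prosubstrate, preincubated 5 h at 37 C/5% CO2, then pin-dosed with compounds in DMSO. Nonlytic luminescence from viable cells was read at each time point.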

[3] = qHTS RealTime-Glo MT Cell Viability Assay in HEK293 cells - 24 hour (AID 1224886); further: top concentration of the series differs between compounds; nearly all actives have a fitted effect of over 50% in size
Method in brief: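 HEK293 cells were seeded at 600 cells/well together with NanoLuc luciferase and cell-permeant prosubstrate, preincubated 5 h at 37 C/5% CO2, then given compound in DMSO by pintool. Luminescence from viable-cell prosubstrate reduction was read repeatedly over 40 h.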

[4] = qHTS RealTime-Glo MT Cell Viability Assay in HEK293 cells - 8 hour (AID 1224887); further: top concentration of the series differs between compounds; nearly all actives have a fitted effect of over 50% in size
Method in brief: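 600 cells/well were plated with the nonlytic NanoLuc/prosubstrate reagent, pre-incubated 5 h, then given 23 nL of compound in DMSO. Incubation at 37 C for 40 h, with luminescence from viable-cell-reduced substrate read repeatedly from 0 h.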

[5] = A CellTox Green Cytotoxicity Assay to monitor cytotoxicity in HEK293 cells - 16 hour (AID 1224888); further: nearly all actives have a fitted effect of over 35% in size
Method in brief: as §1

[6] = qHTS RealTime-Glo MT Cell Viability Assay in HepG2 cells - 0 hour (AID 1224889); further: nearly all actives have a fitted effect of over 50% in size
Method in brief: as §2

[7] = A CellTox Green Cytotoxicity Assay to monitor cytotoxicity in HepG2 cells - 8 hour (AID 1224890); further: nearly all actives have a fitted effect of over 45% in size
Method in brief: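 HepG2 cells, 600/well, preincubated 5 h with CellTox Green dye, then exposed to Tox21 compounds in DMSO at 37 C for up to 40 h. Dead-cell DNA fluorescence read at the indicated time point.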

[8] = qHTS assay to identify small molecule antagonists of the estrogen receptor alpha (ER-alpha) signaling pathway using the BG1 cell line in the presence of 0.1 nM 17-beta-estradiol - cell viability counter screen (AID 1259241); further: nearly all actives have a fitted effect of over 40% in size
Method in brief: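 VM7Luc4E2, 4,000 cells/well, phenol red-free medium + 10% charcoal-stripped FBS; 24 hr plating; cpd + 0.1 nM E2 final, 22 hr 37C/5% CO2; CellTiter-Fluor 30 min, fluorescence.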

[9] = qHTS assay to identify small molecule antagonists of the androgen receptor (AR) signaling pathway using the MDA cell line in the presence of 0.5 nM R1881 - cell viability counter screen (AID 1259242); further: nearly all actives have a fitted effect of over 45% in size
Method in brief: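 MDA-kb2 cells (MMTV-luciferase, AR/GR responsive) were treated with compounds plus 0.5 nM R1881 (final) for 16 hr at 37C, 0% CO2. Viability was then read in the same wells as live-cell protease fluorescence (CellTiter-Fluor, 30 min).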

[10] = target: Androgen receptor (Homo sapiens) (UniProt P10275); test: qHTS assay to identify small molecule antagonists of the androgen receptor (AR) signaling pathway using the MDA cell line in the presence of 0.5 nM R1881 (AID 1259243); further: nearly all actives have a fitted effect of over 50% in size
Chain of Androgen receptor (Homo sapiens) (P10275 whole entry, looked up): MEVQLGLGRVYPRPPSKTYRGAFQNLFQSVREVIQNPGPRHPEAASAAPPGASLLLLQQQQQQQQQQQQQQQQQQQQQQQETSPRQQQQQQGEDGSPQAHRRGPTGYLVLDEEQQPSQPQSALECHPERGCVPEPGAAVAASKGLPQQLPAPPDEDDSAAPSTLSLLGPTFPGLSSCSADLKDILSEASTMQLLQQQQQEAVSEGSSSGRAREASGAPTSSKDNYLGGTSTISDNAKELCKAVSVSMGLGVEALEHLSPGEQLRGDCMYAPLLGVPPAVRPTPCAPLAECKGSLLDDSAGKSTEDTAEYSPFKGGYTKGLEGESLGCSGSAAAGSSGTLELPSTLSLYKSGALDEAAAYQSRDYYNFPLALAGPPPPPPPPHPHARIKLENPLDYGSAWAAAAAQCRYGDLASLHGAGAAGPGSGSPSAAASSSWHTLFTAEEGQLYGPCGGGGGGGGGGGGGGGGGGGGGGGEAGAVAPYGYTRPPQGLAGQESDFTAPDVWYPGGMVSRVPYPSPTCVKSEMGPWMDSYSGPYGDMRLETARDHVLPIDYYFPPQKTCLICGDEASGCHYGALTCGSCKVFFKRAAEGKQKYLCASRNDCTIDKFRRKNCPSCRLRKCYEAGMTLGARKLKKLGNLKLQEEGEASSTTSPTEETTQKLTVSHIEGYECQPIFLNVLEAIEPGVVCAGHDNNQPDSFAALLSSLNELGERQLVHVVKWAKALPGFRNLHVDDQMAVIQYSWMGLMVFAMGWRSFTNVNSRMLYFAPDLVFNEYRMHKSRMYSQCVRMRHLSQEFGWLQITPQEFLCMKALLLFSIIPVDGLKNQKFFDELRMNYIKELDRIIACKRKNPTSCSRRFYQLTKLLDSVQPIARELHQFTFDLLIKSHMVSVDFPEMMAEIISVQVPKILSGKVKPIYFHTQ
Method in brief: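 MDA-kb2 cells (MMTV-luciferase, responsive to AR and GR) at 3,000/well, rested 5 h at 37C, 0% CO2, then given compounds plus 0.5 nM R1881 (final) for 16 hr. Luciferase read with ONE-Glo after 30 min at room temperature.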

[11] = target: Estrogen receptor (Homo sapiens) (UniProt P03372); test: qHTS assay to identify small molecule antagonists of the estrogen receptor alpha (ER-alpha) signaling pathway using the BG1 cell line in the presence of 0.1 nM 17-beta-estradiol (AID 1259244); further: nearly all actives have a fitted effect of over 50% in size
Chain of Estrogen receptor (Homo sapiens) (P03372 whole entry, looked up): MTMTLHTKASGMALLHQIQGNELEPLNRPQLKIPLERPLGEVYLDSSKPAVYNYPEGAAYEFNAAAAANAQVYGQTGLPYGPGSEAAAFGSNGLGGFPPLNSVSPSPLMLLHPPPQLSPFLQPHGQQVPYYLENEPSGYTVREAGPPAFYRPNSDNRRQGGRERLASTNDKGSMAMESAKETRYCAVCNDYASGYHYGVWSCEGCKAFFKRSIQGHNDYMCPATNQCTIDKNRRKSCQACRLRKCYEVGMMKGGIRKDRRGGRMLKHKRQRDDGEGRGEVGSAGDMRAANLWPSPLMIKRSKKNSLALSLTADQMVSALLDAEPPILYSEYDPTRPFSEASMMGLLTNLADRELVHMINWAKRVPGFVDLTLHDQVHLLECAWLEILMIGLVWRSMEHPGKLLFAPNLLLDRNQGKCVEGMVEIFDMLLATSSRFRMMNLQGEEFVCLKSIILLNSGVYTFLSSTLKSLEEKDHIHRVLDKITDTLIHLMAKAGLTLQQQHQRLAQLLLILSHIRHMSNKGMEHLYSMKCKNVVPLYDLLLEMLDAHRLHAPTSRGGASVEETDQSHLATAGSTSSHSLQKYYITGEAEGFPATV
Method in brief: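 VM7Luc4E2 cells (endogenous full-length ER-alpha, 4×ERE-luciferase), kept 5 days in phenol red-free, charcoal-stripped FBS medium; 4,000 cells/well. Compounds added with 0.1 nM (final) 17beta-estradiol, 22 hr at 37C; luminescence read with ONE-Glo after 30 min.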

[12] = qHTS assay to identify small molecule HDAC inhibitors (AID 1259364); further: top concentration of the series differs between compounds; nearly all actives have a fitted effect of over 45% in size
Method in brief: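 Wild-type HCT-116 cells, plated overnight at 37 C, exposed to compounds 2 hr at 37 C; luminogenic HDAC-Glo substrate then added 30 min at room temperature. Luminescence reports relative endogenous class I/II HDAC activity.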

[13] = qHTS assay to identify small molecule HDAC inhibitors - cell viability counter screen (AID 1259365)
Method in brief: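 Luminescence from CellTiter-Glo, developed 30min at room temperature, reports viability of wild-type HCT-116 cells treated 2hr with compounds at 37 C and 5% CO2 after overnight plating.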

[14] = qHTS assay to identify small molecule agonists of the sonic hedgehog signaling (Shh) pathway - cell viability counter screen (AID 1259366); further: nearly all actives have a fitted effect of over 50% in size
Method in brief: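 Cytotoxicity counter screen run in the same wells as the Shh reporter assay. NIH/3T3 cells carrying a Gli1 response element–driven luciferase were treated with DMSO-dissolved compounds for 24hr, and live-cell protease activity was measured with CellTiter-Fluor.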

[15] = qHTS assay to identify small molecule antagonists of the sonic hedgehog signaling (Shh) pathway - cell viability counter screen (AID 1259367); further: nearly all actives have a fitted effect of over 55% in size
Method in brief: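 Using CellTiter-Fluor, viability of Gli1-Luc reporter 3T3 cells is read by fluorescence in the wells used for the Shh luciferase assay. Treatment lasts 23 hr with conditioned medium, then reagent 1 hr at 37C.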

[16] = qHTS assay to identify small molecule agonists of the sonic hedgehog signaling (Shh) pathway (AID 1259368; calls by dose curve;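 further: NIH/3T3-derived 3T3Gli1-Luc cells carrying a stable Gli1-driven firefly luciferase reporter; series mostly up to about 92 µM; nearly all actives have a fitted effect of over 15% in size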)
Method in brief: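 NIH/3T3-derived 3T3Gli1-Luc cells with stably integrated Gli1-driven firefly luciferase, 2,000 cells/well, compounds added after 4 hr. Incubated 24 hr at 37C, 5% CO2; luminescence read after 30 min with luciferase reagent at room temperature.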

[17] = qHTS assay to identify small molecule antagonists of the sonic hedgehog signaling (Shh) pathway (AID 1259369; calls by dose curve; further: nearly all actives have a fitted effect of over 45% in size)
Method in brief: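 NIH/3T3-derived Gli1-Luc reporter cells plated 4 h, dosed with compound, then stimulated with conditioned medium for 24 h at 37 C. Firefly luciferase luminescence read after 30 min with detection reagent at room temperature.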

[18] = target: Estrogen receptor beta (Homo sapiens) (UniProt Q92731); test: qHTS assay to identify small molecule agonists of the estrogen receptor beta (ER-beta) signaling pathway (AID 1259377; active means well fitted activation curve with a large enough effect in the signal ratio in the repeat runs, not every such curve was filed as active; the % refers to the signal ratio)
Chain of Estrogen receptor beta (Homo sapiens) (Q92731 whole entry, looked up): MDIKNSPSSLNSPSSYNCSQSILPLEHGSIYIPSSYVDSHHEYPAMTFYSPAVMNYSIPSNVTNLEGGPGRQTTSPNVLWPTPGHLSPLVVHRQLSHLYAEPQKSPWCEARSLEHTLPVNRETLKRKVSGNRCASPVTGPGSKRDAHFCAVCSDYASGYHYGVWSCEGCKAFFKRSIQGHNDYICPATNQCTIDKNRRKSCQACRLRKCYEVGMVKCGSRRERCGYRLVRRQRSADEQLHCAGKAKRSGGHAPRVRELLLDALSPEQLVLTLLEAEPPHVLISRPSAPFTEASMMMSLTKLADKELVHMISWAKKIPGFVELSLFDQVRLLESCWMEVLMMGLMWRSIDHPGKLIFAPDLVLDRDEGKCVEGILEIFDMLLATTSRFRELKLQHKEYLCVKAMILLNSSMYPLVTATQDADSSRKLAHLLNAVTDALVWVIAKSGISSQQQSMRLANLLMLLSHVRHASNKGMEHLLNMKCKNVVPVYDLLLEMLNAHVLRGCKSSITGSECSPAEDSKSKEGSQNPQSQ
Method in brief: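 HEK293T ER-beta-UAS-bla; 2% charcoal-stripped FBS; cells pre-incubated 6 hr, compound 16 hr, 37C/5% CO2; LiveBLAzer B/G FRET substrate 2 h RT; fluorescence intensity read.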

[19] = target: Estrogen receptor beta (Homo sapiens) (UniProt Q92731); test: qHTS assay to identify small molecule antagonists of the estrogen receptor beta (ER-beta) signaling pathway (AID 1259378; active means well fitted inhibition curve with a large enough effect in the signal ratio in the repeat runs, not every such curve was filed as active; the % refers to the signal ratio)
Method in brief: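 Antagonist mode: compounds added to beta-lactamase reporter HEK293T ER-beta-UAS cells stimulated with E2 (1nM final), 16 hr at 37C. LiveBLAzer B/G FRET substrate, 2 hours room temperature, fluorescence read-out.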
On the % scale 0 is the no-effect control and ±100 the full control effect.

Brc1cc(Br)cc(Br)c1
inactive: Potency [1] | Potency [2] | Potency [3] | Potency [4] | Potency [5] | Potency [6] | Potency [7] | Potency [8] | Potency [9] | Potency [10] | Potency [11] | Potency [12] | Potency [13] | Potency [14] | Potency [15] | Potency [16]

CC(C)C(=O)C(C)C
inactive: Potency [1] | Potency [2] | Potency [3] | Potency [4] | Potency [5] | Potency [6] | Potency [7] | Potency [8] | Potency [9] | Potency [10] | Potency [11] | Potency [12] | Potency [13] | Potency [14] | Potency [15] | Potency [16] | Potency [17] | outcome [18] | Potency [19]

Cc1ccc2n[nH]nc2c1
inactive: Potency [1] | Potency [2] | Potency [3] | Potency [4] | Potency [5] | Potency [6] | Potency [7] | Potency [8] | Potency [9] | Potency [11] | Potency [12] | Potency [13] | Potency [14] | Potency [15] | Potency [16] | Potency [17] | Potency [19]

CSc1nnc(C(C)(C)C)c(=O)[nH]1
inactive: Potency [1] | Potency [2] | Potency [3] | Potency [4] | Potency [5] | Potency [6] | Potency [7] | Potency [8] | Potency [9] | Potency [10] | Potency [11] | Potency [12] | Potency [13] | Potency [14] | Potency [15] | Potency [16] | Potency [17] | Potency [19]

COc1cc2ncnc(Nc3cccc(Cl)c3)c2cc1OC
inactive: cytotoxicity increase [1] -7.13% [at 15.8 µM] | activity change, negative = cytotoxic [2] -11.4% [at 15.8 µM] | activity change, negative = cytotoxicity [3] -2.37% [at 15.8 µM] | activity change, negative = cytotoxicity [4] -3.64% [at 15.8 µM] | activity change [5] -3.26% [at 15.8 µM, hits give high values] | activity change, negative = cytotoxicity [6] -27.3% [at 15.8 µM] | cytotoxicity increase [7] -18% [at 15.8 µM] | activity change, negative = cytotoxicity [8] -7.05% [at 19 µM] | viability change, negative = cytotoxic [9] -6.19% [at 19 µM] | activity, negative = inhibition [10] 23.3% [at 19 µM] | activity change, negative = inhibition [12] -7.18% [at 19 µM] | activity change, negative = cytotoxicity [13] 2.53% [at 19 µM] | viability change, negative = cytotoxic [15] -19.1% [at 19 µM] | activity change [16] -3.79% [at 18.9 µM, hits give high values] | activation [18] -5.03% [at 19 µM] | activity, negative = inhibition [19] -15.9% [at 19 µM]

Nc1c(Br)cc([N+](=O)[O-])cc1Br
inactive: Potency [1] | Potency [2] | Potency [3] | Potency [4] | Potency [5] | Potency [6] | Potency [7] | Potency [8] | Potency [9] | Potency [11] | Potency [12] | Potency [13] | Potency [14] | Potency [15] | Potency [16] | Potency [17] | outcome [18] | Potency [19]
